# Target: CD276, Q5ZPR3
# Sequence (Q5ZPR3 whole entry): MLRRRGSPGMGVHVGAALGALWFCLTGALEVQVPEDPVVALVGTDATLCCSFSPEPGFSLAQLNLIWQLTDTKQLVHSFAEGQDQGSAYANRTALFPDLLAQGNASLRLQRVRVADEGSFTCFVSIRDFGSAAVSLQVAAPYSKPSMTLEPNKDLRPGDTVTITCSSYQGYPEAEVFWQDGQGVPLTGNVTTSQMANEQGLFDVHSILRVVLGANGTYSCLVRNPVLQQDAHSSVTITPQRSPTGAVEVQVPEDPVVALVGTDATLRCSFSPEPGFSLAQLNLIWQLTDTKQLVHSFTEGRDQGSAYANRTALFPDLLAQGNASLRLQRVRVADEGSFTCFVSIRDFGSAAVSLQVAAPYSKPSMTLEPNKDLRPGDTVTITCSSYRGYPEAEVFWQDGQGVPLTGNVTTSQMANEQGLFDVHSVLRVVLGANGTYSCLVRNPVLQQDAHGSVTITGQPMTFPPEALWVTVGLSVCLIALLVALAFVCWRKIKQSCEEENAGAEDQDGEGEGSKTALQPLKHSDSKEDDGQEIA
row,Binder,binding in a display sort
1,design_610_f34cc193-997c-4684-af32-2a8002718429_113_dldesign_0_cycle1_af2pred (protein) AAAAAAAAEKAAAVAAIKEIAEAAKAHAATVGFRALAASAATVVRLAEQGLWTPEGVKKALEVLKAIYEAELAALKAAAA,not found (inactive)
2,design_610_f34cc193-997c-4684-af32-2a8002718429_136_dldesign_0_cycle1_af2pred (protein) SLNGTAGAGIVELLKALAEAQKWKALDPEFFGAAAKEIAAETAAAAQAAVAGDYEAAIAEVKAGKAVAEKAKKHAAEIA,not found (inactive)
3,design_610_f34cc193-997c-4684-af32-2a8002718429_285_dldesign_0_cycle1_af2pred (protein) LAAEVAAAEAAAAAAAAAAKALGATATAAALRAMAEDAARSTPEEAAAARDFAEAMLTVLTARLAAAKAAAA,not found (inactive)
4,design_610_f34cc193-997c-4684-af32-2a8002718429_291_dldesign_0_cycle1_af2pred (protein) AEERAKELAEELKELLAKAVADPSKAGEYLGRALELLAELQALAAEHPEVAPYAEEAHRALGAGNKALLAAIAA,not found (inactive)
5,design_610_f34cc193-997c-4684-af32-2a8002718429_328_dldesign_0_cycle1_af2pred (protein) MEAAKAAVEAARAEADALLAAAEASPDPGEATALAVDALRTVSAARREIEATYGPEAGALADAVLAEVRARVAALNRRLIA,not found (inactive)
6,design_610_f34cc193-997c-4684-af32-2a8002718429_489_dldesign_0_cycle1_af2pred (protein) EKEKKIKELLEKGLEKMKKAAELTGDPGMQTYLKMAENNVKTNSPKDAAKINAELAKIAAGHAASLDPEAAKLVEEAYKLFKEAAKL,not found (inactive)
7,design_610_f34cc193-997c-4684-af32-2a8002718429_532_dldesign_0_cycle1_af2pred (protein) MPQAEQAAQAAAKSGESLMKLAESIWSSTPEYRKAHKESILGALEVARDLYEYAAKQGGEEYKKKAEEAKAKYKEVKETL,not found (inactive)
8,design_610_f34cc193-997c-4684-af32-2a8002718429_661_dldesign_0_cycle1_af2pred (protein) AKAQAEAQLAQGQKLLEQAKKNLASGKNAVAALSNARGAYVLFQGAAYIAAKTDPELAKKAKEAAKQAEELAKQAQAAIAAA,not found (inactive)
9,design_610_f34cc193-997c-4684-af32-2a8002718429_692_dldesign_0_cycle1_af2pred (protein) SAARAAAAAAVHAKVYAVLEKQAEEALKKAAEVAKKLGDEKFYKEAKKEAEEAKKLAKESPGEGLKAITELKQKVKEAAKKAEA,not found (inactive)
10,design_610_f34cc193-997c-4684-af32-2a8002718429_742_dldesign_0_cycle1_af2pred (protein) MERAEKLIEKVKEIASLPKSKEEEQEELALKVAEEAAKLTPEEQQKVIQAMLEYAEKSGSTALLRGANRIFAA,not found (inactive)
11,design_610_f34cc193-997c-4684-af32-2a8002718429_743_dldesign_0_cycle1_af2pred (protein) EEEEKKKKAKEYVEKAKKLAEQAAKSTVEQAHQYLGQAVELAAKVHELGVLPEEANKVLAQASANALALA,not found (inactive)
12,design_610_f34cc193-997c-4684-af32-2a8002718429_824_dldesign_0_cycle1_af2pred (protein) DALVAEARRLLQEAARLLGTGSAAYIAGDKAAAVAAFKEAIGLAKKALELAKAAGDEALAASAQGLIELAEGLLAAAEA,not found (inactive)
13,design_610_f34cc193-997c-4684-af32-2a8002718429_868_dldesign_0_cycle1_af2pred (protein) DALAKAQKQAKATAEEAKKKAEEAKAAGNSAAAQMYENGAKVAEEGAKGDLKTVKAAIERGKTLIKAGDAIAAA,not found (inactive)
14,design_610_f34cc193-997c-4684-af32-2a8002718429_895_dldesign_0_cycle1_af2pred (protein) SSAEALARRTAEAMVRLAERRIREAAEEGLEKARETAEKWARFAEEALPPEVGAETAKRIREAAERIVRRKEEE,not found (inactive)
15,design_610_f34cc193-997c-4684-af32-2a8002718429_921_dldesign_0_cycle1_af2pred (protein) AEAVAVAAMLGLLRNAADHPESAEKLAEIARDMALATGVPAEKVKEVFEEGARYAREKGNEEAAKIIEEKGEEAVKAAKAA,not found (inactive)
16,design_610_f34cc193-997c-4684-af32-2a8002718429_938_dldesign_0_cycle1_af2pred (protein) SPQAELDAFLGETLETSREISAILEKNRDKVPEEVRNKISDLLNKALSYASKAALGVDPEGAAKAKKYLEEAKKLTEEAVKLA,not found (inactive)
17,design_610_f34cc193-997c-4684-af32-2a8002718429_954_dldesign_0_cycle1_af2pred (protein) MEEAKEKAEEAKKEAKEAIEKLRKVAEKAKAHPDGAEIQRRVDIAVAAVKGLLKNAEASPNPEDSLKIYEVAKELAEAERERVEAILK,not found (inactive)
18,design_610_f34cc193-997c-4684-af32-2a8002718429_1045_dldesign_0_cycle1_af2pred (protein) MTPGELGELALEALRLAAEAARLAAEDPRFAPAAAAFRAAFIEIARGGDPEEALRLYEEGLRLYEAALAAWRAA,not found (inactive)
19,design_610_f34cc193-997c-4684-af32-2a8002718429_1084_dldesign_0_cycle1_af2pred (protein) SAAQQAKQKALELFEQAAKLAAKYDPKAAEKFNKAKEALQAGDLGGALKYATEGVNILAKNASQEAADEVRAIATQGLISYAQAQILA,not found (inactive)

row,Binder,binding in a display sort
1,design_610_f34cc193-997c-4684-af32-2a8002718429_1156_dldesign_0_cycle1_af2pred (protein) NPLVKQAEKNYKKAKEMAELGLASTDPLAIRSYAAFGDSLYNNAAELLKKAGKEEEAKKVEAEGEEKKAALLAKAKAAA,not found (inactive)
2,design_610_f34cc193-997c-4684-af32-2a8002718429_1172_dldesign_0_cycle1_af2pred (protein) LTEEEAKKLLADAKQLLELAEAALADPRFARTAITAADQAAALAKEAAKHPKVAAEAKALAARAEEVRKAAEEAAA,not found (inactive)
3,design_610_f34cc193-997c-4684-af32-2a8002718429_1191_dldesign_0_cycle1_af2pred (protein) AEATGQAYADILVQSARSLAAAGASPEDVVQAMDSIAQAAIDELGEEGKKYAAKGAEKAAEEVKKLNPEAAKAVAKRAEELKKQA,not found (inactive)
4,design_610_f34cc193-997c-4684-af32-2a8002718429_1271_dldesign_0_cycle1_af2pred (protein) SGRVRQAQRLVEMAEELVETGEKEEAEKGKQLADAARALAEEALRRGDDPEAAKEVLERAKEVEKRAEEAIKA,not found (inactive)
5,design_610_f34cc193-997c-4684-af32-2a8002718429_1476_dldesign_0_cycle1_af2pred (protein) ARAAAIAEEAVRFANAASARALAAAVKTTPEANAQITALVVQLLEEADRARKATDPAEAEAHFEAARALAAEAEAIAAAALA,not found (inactive)
6,design_610_f34cc193-997c-4684-af32-2a8002718429_1550_dldesign_0_cycle1_af2pred (protein) SAAIQEQTAKDWAAVLEAAAARSTEAGIRLARAVAEVFRDDPELAEATAAALTNAEVAAALRAALEEARAAAA,not found (inactive)
7,design_610_f34cc193-997c-4684-af32-2a8002718429_1694_dldesign_0_cycle1_af2pred (protein) AAAAAELALRSAEALLRSARENAAAGTISPEGLRGAAEVIKDLARYAGELGGPEAAARAEELIAEADAVVA,not found (inactive)
8,design_610_f34cc193-997c-4684-af32-2a8002718429_1816_dldesign_0_cycle1_af2pred (protein) AEAEALAAQARAHAHKALQEVSLGGDQAEADAHLAKAEEYAAQAKALDPEIGAQTQKIIDQYKALMAQAR,not found (inactive)
9,design_610_f34cc193-997c-4684-af32-2a8002718429_1837_dldesign_0_cycle1_af2pred (protein) NQVAAIAAANQALGERAYAEGLALYAADPEANREAARAAFVRAYAYFNAAAGAAIVLGDAAAAAAAQAKAEEAKAHAEALKA,not found (inactive)
10,design_610_f34cc193-997c-4684-af32-2a8002718429_2117_dldesign_0_cycle1_af2pred (protein) AAAAETASKAGEATIEALKAGAEAARLAEELGLDPAPYHQKAAQAIAALQAGEGSLETVTALKEELEKAAKELKEKV,not found (inactive)
11,design_610_f34cc193-997c-4684-af32-2a8002718429_2230_dldesign_0_cycle1_af2pred (protein) SADQAEKQKLLAKFNEVSGEALELMEELTKAGDYETVQQVSRLLGQANGLAVAATDAATAKAALKVAEEALKLAKEALKKA,not found (inactive)
12,design_610_f34cc193-997c-4684-af32-2a8002718429_2276_dldesign_0_cycle1_af2pred (protein) AAAAAAAAAEAAARAARAKEVGQKTLDAVAARAKELGARSPALGEAEQLRLKSTAAVLAGDEAAAKAYAAQAGAILAAA,not found (inactive)
13,design_610_f34cc193-997c-4684-af32-2a8002718429_2308_dldesign_0_cycle1_af2pred (protein) AAAAEAAAARLAAAKAALAAAQAKGAELAAQSPGAGIGYVWAAAVRLGETLGPEAAALAAQARAAAAAQNRALLAQSAA,not found (inactive)
14,design_610_f34cc193-997c-4684-af32-2a8002718429_2398_dldesign_0_cycle1_af2pred (protein) AAAEIARRTVEAGVRQAFAASPEEAERLAENLAKIVEGLAGPEVGERVREIVREGLRLAEKFPEYREEIAEETAERAAELVYEALS,not found (inactive)
15,design_611_394c5ea9-a0d3-47c4-9d48-89ba6a28fdd0_264_dldesign_0_cycle1_af2pred (protein) AADEAAKKAIKQLKASVEAAARNARALAGSPDAPRAVKALKELAKVAAEGALGIAKATKDPEVAKEAKKAAEEIKKIAEETAKEIEA,not found (inactive)
16,design_611_394c5ea9-a0d3-47c4-9d48-89ba6a28fdd0_317_dldesign_0_cycle1_af2pred (protein) AEAIQKANDALQEALDYLKEMSEIAKTEKLQEAVKQIQEKVGKAAQYAIDAVKNPEKAAEYAKKAKEEAEKAKEIYEKAKKES,not found (inactive)
17,design_611_394c5ea9-a0d3-47c4-9d48-89ba6a28fdd0_498_dldesign_0_cycle1_af2pred (protein) AAAATLAQVKELIAQAKADPANAAALLSQAIRLAVTTAIAAAAAGDTAAAVALSQAAIEAMKALDEVSKAA,not found (inactive)
18,design_611_394c5ea9-a0d3-47c4-9d48-89ba6a28fdd0_577_dldesign_0_cycle1_af2pred (protein) VAAQLAAAQAKVDDVTAKVAEAKAAAKADPAEGVKIANATIGAAIDAMKAAKTYPPEVAAAAIAALSAQLAEASKIAISAQAKLDA,not found (inactive)
19,design_611_394c5ea9-a0d3-47c4-9d48-89ba6a28fdd0_579_dldesign_0_cycle1_af2pred (protein) DAAAQSKALQAQVAQAQALVEQARAAAADPARARALALQAFRQAQAVNRQAIALGDTATAAAAGEVMVAAARVLAA,not found (inactive)

# Source: PMC13494018
